Rows were chosen to be rich in hits. Some 5.2% of all compounds tested hit in one or more screens of this group.
EphB4 ephrin blk = blocks human EphB4 binding to ephrin-B2; EphB4 LBD / TNYL-RAW-Alexa532 peptide, fluorescence polarization; inhibition, % at 7 µM; 97,000 compounds, 0.15% hits;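 active means inhibition above the screen-wide mean inhibition plus 3 SD, cut at about 15% in these data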;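 further: 0% = DMSO wells and 100% = excess unlabeled TNYL-RAW peptide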
Target sequence (P54760 whole entry, looked up, the tested form may be a part): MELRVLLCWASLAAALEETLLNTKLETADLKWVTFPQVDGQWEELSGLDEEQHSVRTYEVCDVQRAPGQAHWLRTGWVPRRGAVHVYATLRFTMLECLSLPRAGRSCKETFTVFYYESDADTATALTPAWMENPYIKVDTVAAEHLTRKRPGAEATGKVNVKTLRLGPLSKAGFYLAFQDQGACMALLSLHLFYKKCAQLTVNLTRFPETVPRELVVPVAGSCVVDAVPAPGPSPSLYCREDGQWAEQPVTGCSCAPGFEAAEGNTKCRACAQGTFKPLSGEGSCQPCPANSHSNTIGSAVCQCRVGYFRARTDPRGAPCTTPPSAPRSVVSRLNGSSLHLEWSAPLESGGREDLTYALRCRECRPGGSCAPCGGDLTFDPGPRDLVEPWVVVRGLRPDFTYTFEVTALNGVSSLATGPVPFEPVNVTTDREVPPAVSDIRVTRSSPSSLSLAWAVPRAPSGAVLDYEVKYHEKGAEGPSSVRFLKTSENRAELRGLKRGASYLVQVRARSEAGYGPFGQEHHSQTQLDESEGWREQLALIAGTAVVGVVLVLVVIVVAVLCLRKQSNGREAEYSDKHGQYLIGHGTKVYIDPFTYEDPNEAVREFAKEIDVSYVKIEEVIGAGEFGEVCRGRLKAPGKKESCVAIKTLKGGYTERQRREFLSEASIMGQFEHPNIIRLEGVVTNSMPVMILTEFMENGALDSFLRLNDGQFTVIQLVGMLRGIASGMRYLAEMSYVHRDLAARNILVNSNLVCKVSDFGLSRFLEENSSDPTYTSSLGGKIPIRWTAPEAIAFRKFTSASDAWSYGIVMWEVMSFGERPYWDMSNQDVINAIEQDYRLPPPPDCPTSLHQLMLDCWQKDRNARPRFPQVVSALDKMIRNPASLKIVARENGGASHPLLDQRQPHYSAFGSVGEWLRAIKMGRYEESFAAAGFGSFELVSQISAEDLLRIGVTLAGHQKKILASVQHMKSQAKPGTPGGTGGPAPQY
PostGolgi ctrl = yeast control strain growth, post-Golgi counter-screen; AID 738; inhibition, % at 10 µM; efflux-deficient yeast background strain, growth absorbance A615, 16 h; 98,000 compounds, 5% hits
Candida biofilm = kills Candida albicans biofilms | C. albicans biofilm + clotrimazole, Alamar Blue | inhibition, % at 6 µM | 85,000 compounds, 0.14% hits | AID 834;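 active means inhibition above 20%; inactive means inhibition below 20%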;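 further: preformed 24 hr biofilms exposed to compound for 48 hr; 0% = biofilm without compound and 100% = blank killed by clotrimazole plus chlorhexidine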
PostGolgi yeast = growth inhibition of a yeast mutant, post-Golgi transport screen | post-Golgi transport phenotypic cell assay | inhibition, % at 10 µM | 98,000 compounds, 0.9% hits;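 further: yeast cells grown in 1536-well plates; yeast grown about 18 h at 30C before absorbance read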
* = called active by the depositor; [ ] = dose if it differs, or a comment. Unless noted, no stated cut-off is given here; in the data, active means inhibition above about 30%; inactive means the rest.

How did COc1cccc(-n2nc(-c3ccnn3-c3ccc(C)cc3)c(=O)n(C)c2=O)c1 do in these assays?
EphB4 ephrin blk: 8; PostGolgi ctrl: 8; Candida biofilm: 2; PostGolgi yeast: 4

How did O=C(NCCc1ccc(Cl)cc1)C1CCCN(S(=O)(=O)c2cnc[nH]2)C1 (stereo not drawn) do in these assays?
EphB4 ephrin blk: 0; PostGolgi ctrl: 3; Candida biofilm: 25*; PostGolgi yeast: -7

What do the screens show for `Cc1ccc(C(=O)c2cc(C)sc2NC(=O)CN2CCN(C(=O)c3ccco3)CC2)cc1`?
EphB4 ephrin blk: 5; PostGolgi ctrl: 38*; Candida biofilm: 8; PostGolgi yeast: 4

How did CCn1c(CSc2nnc3ccccn23)nc2cc(C(=O)O)ccc21 do in these assays?
EphB4 ephrin blk: 27*[fluorescence artefact?]; PostGolgi ctrl: -2; Candida biofilm: 6; PostGolgi yeast: 6

Results for O=C(CCc1ccccc1)Nc1nc2n(n1)C(c1ccccc1)CC(=O)N2 (stereo not drawn) ?
EphB4 ephrin blk: 1; PostGolgi ctrl: -6; Candida biofilm: 9; PostGolgi yeast: -5

What do the screens show for `Cc1cccc(Cn2c(N(C)Cc3ccccc3)nc3c2c(=O)[nH]c(=O)n3C)c1`?
EphB4 ephrin blk: -2; PostGolgi ctrl: 47*; Candida biofilm: 14; PostGolgi yeast: -5

What do the screens show for `CC(=O)N1CCN(c2cc(N3CCc4ccccc4C3)c(F)cc2[N+](=O)[O-])CC1`?
EphB4 ephrin blk: -6; PostGolgi ctrl: 23; PostGolgi yeast: 0

How did CCOC(=O)c1cnc(-n2nc(C)cc2C)nc1NC(C)c1ccccc1 (stereo not drawn) do in these assays?
PostGolgi ctrl: 44*; Candida biofilm: 1; PostGolgi yeast: 8

Results for CC(=O)Nc1ccc(S(=O)(=O)NCc2ccc(C(=O)NC(C)c3ccccc3)cc2)cc1 (stereo not drawn) ?
EphB4 ephrin blk: -2; PostGolgi ctrl: -1; Candida biofilm: 4; PostGolgi yeast: -8

How did O=C(NCCCN1CCc2ccccc2C1)Nc1ccc(Cl)cc1 do in these assays?
EphB4 ephrin blk: 6; PostGolgi ctrl: 10; Candida biofilm: 4; PostGolgi yeast: 3

Results for CCCc1nc2sc(C(=O)OCC)c(N)c2c2c1COC(C)(C)C2 ?
EphB4 ephrin blk: -2; PostGolgi ctrl: 16; Candida biofilm: 0; PostGolgi yeast: 0

Results for Cc1ccc(C(=O)Nc2cccc(C(=O)O)c2)cc1S(=O)(=O)N1CCCCC1 ?
PostGolgi ctrl: -1; PostGolgi yeast: -3

How did Cc1cc(C)cc(NC(=O)c2snc3c(=O)[nH]cnc23)c1 do in these assays?
EphB4 ephrin blk: -2; PostGolgi ctrl: 7; PostGolgi yeast: -6

What do the screens show for `COCCNC(=O)CSc1nc2ccccc2c2nc(C)nn12`?
EphB4 ephrin blk: -4; PostGolgi ctrl: 6; Candida biofilm: 8; PostGolgi yeast: -11

Results for CC1C/C(=N/N2C(=O)CSC2=S)CC(C)(C)C1 (stereo not drawn) ?
EphB4 ephrin blk: -5; PostGolgi ctrl: -6; PostGolgi yeast: 6

Results for CCOC(=O)c1sc(NC(=O)c2cc(-c3ccccc3C)nc3ccccc23)c(C#N)c1C ?
EphB4 ephrin blk: 8; PostGolgi ctrl: 12; PostGolgi yeast: 10

Results for CC1CCN(S(=O)(=O)c2ccc3[nH]c(=O)cc(C(=O)O)c3c2)CC1 ?
EphB4 ephrin blk: 2; PostGolgi ctrl: 31*; Candida biofilm: 1; PostGolgi yeast: -15

Results for COc1ccc(-c2cc(-c3ccccc3)c(C#N)c(S(C)(=O)=O)n2)cc1 ?
EphB4 ephrin blk: 2; PostGolgi ctrl: 51*; Candida biofilm: -3; PostGolgi yeast: 4

Results for O=c1c2ccccc2nc(/C=C/c2ccc([N+](=O)[O-])o2)n1CCCO ?
EphB4 ephrin blk: 1; PostGolgi ctrl: 62*; PostGolgi yeast: 91*

What do the screens show for `COc1ccc(-c2nn3c(-c4ccco4)nnc3s2)cc1OC`?
EphB4 ephrin blk: 0; PostGolgi ctrl: 31*; PostGolgi yeast: 11

Results for CSc1nc(N)nc(-c2cccs2)c1C#N ?
EphB4 ephrin blk: -5; PostGolgi ctrl: 19; PostGolgi yeast: -4

What do the screens show for `O=C(Oc1cccc(NC(=O)c2ccco2)c1)c1cccc(S(=O)(=O)N2CCCCC2)c1`?
EphB4 ephrin blk: 1; PostGolgi ctrl: 6; Candida biofilm: 4; PostGolgi yeast: -3

How did CSc1ccc(S(=O)(=O)N2CCN(Cc3ccc4c(c3)OCO4)CC2)cc1 do in these assays?
PostGolgi ctrl: 53*; Candida biofilm: -3; PostGolgi yeast: 55*

Results for CCOc1cc(C)c(S(=O)(=O)Nc2ccc(F)cc2)cc1C ?
EphB4 ephrin blk: 10; PostGolgi ctrl: 52*; Candida biofilm: -6; PostGolgi yeast: -4

Source: PubChem BioAssay (several laboratories)
